An excerpt weighted towards active compounds, which were near 2.3% of everything screened.
SENP6 inh = blocks the human protease SENP6; hit rate 1.8% among 330,000; inhibition, % at 10 µM; Q9GZR1; Recombinant SENP6 catalytic domain, aminoluciferin luminescence;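 active = inhibition above about 50% at the single tested dose, limit read from the data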
Target sequence (Q9GZR1 628-1112 limits assumed): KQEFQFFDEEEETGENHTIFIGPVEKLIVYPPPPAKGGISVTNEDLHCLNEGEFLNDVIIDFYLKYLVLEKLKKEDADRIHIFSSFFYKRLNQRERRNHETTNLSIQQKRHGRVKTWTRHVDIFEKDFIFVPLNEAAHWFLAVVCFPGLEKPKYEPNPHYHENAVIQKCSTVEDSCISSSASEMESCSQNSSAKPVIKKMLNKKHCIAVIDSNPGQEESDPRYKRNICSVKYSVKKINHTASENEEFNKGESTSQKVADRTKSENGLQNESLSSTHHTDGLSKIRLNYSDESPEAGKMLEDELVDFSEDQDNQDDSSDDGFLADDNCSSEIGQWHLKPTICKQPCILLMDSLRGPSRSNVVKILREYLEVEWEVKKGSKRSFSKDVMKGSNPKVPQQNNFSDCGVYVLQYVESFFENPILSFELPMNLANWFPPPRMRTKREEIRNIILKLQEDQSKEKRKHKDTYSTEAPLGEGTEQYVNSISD
SENP8 block-1 = SENP8 protease inhibition | Q96LD8 | hit rate 1.2% among 330,000 | purified SENP8, Z-RLRGG-aminoluciferin cleavage, luminescence | inhibition, % at 10 µM; in the data active = inhibition above about 50%
SENP8 block-2 = SENP8 (human) protease inhibition; Q96LD8; recombinant SENP8, Nedd8 substrate fluorescence; inhibition, % at 20 µM; hit rate 0.64% among 360,000; AID 602440; in the data active = inhibition mostly above about 40%, no sharp cut-off; inactive = mostly below about 27%
HSP90 inh = blocks HSP90-mediated luciferase refolding in reticulocyte lysate; inhibition, % at 5.6 µM; Rabbit reticulocyte lysate, luciferase refolding luminescence, 3 h; hit rate 0.91% among 290,000; AID 1789;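 active = inhibition above the screen-wide mean plus 3 SD, computed separately per campaign, cut at about 16% in these data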;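 also: inhibitors lower the luminescence because luciferase stays unfolded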
LGR2 antag = inhibitors of bursicon-induced Drosophila LGR2 receptor cAMP signaling. HEK293 LGR2, CRE-luciferase, bursicon-stimulated, 4 h. inhibition, % at 9.99 µM. hit rate 0.35% among 380,000. AID 720647;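 active = drop in luminescence signal, shown as inhibition above about 50% in the replicate tests, limit read from the data, passing the limit was not always enough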;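 also: agonist challenge used bursicon conditioned medium at about half maximal strength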
SENP7 inh = SENP7 protease inhibition; inhibition, % at 5 µM; Q9BQF6; recombinant SENP7, Z-RLRGG-aminoluciferin luminescence, 40 min; hit rate 1.5% among 330,000;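 active = inhibition above about 50% at the single test dose, limit read from the data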
SENP8 conf = confirmation of human SENP8 protease inhibitors. shares compounds with SENP7 inh. Recombinant SENP8, Z-RLRGG-aminoluciferin luminescence, 60 min. inhibition, % at 12.5 µM. hit rate 40% among 6,200. AID 488912;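 active = mean inhibition across replicates above about 50%, limit read from the data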
SENP6 conf = confirmation of human SENP6 protease inhibitors | shares compounds with SENP7 inh | recombinant SENP6, Z-RLRGG-aminoluciferin luminescence | inhibition, % at 12.5 µM | hit rate 58% among 6,200 | AID 488915
SENP7 conf = confirmation of human SENP7 protease inhibitors; recombinant SENP7, Z-RLRGG-aminoluciferin luminescence, 40 min; inhibition, % at 12.5 µM; hit rate 69% among 6,200; shares compounds with SENP7 inh
Casp3 SENP sel = caspase-3 inhibition (SENP selectivity assay); shares compounds with SENP7 inh; purified caspase-3, Z-DEVD-aminoluciferin luminescence, 60 min; inhibition, % at 12.5 µM; hit rate 60% among 6,200; AID 488918;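 active = mean inhibition above about 50%, limit read from the data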
Target sequence (P42574 28-227 limits assumed): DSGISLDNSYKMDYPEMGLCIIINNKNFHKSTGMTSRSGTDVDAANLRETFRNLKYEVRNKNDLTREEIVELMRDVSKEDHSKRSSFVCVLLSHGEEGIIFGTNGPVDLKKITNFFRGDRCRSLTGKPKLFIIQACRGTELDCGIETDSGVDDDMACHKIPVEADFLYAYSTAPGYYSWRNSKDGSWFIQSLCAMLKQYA
SENP luc ctr = counter-screen for SENP inhibitors: luminescence interference; AID 488919; shares compounds with SENP7 inh; inhibition, % at 12.5 µM; hit rate 39% among 6,200; Pre-incubated SENP8/Z-RLRGG-aminoluciferin, luciferase luminescence interference;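 active = mean inhibition above about 50% when retested at one dose, limit read from the data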
A number is an active result; i = inactive; nt = no result shown.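 The calls were made as follows, unless noted: active = mean inhibition above about 50% in the one-dose retest (limit read from the data); inactive = the rest.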

SMILES	SENP6 inh	SENP8 block-1	SENP8 block-2	HSP90 inh	LGR2 antag	SENP7 inh	SENP8 conf	SENP6 conf	SENP7 conf	Casp3 SENP sel	SENP luc ctr
COC(=O)c1ccc(NC(=O)Nc2cccc(F)c2)cc1	88.2	79.3	i	i	i	89.7	74.9	74.8	95.5	69.1	i
c1ccc2oc(-c3ccc4nc[nH]c4c3)nc2c1	i	i	i	i	nt	59.7	52.5	50.3	73.6	56.9	i
C[C@@H]1CN([C@H](C)CO)S(=O)(=O)c2ccc(C#Cc3ccccc3F)cc2O[C@H]1CN(C)CC1CCOCC1	nt	nt	nt	nt	i	nt	nt	nt	nt	nt	nt
COc1ccccc1NC(=O)C(=O)Nc1ccc2c(c1)N(C(=O)C1CC1)CCC2	i	i	i	nt	i	56	i	i	i	i	i
COc1ccc(-c2nc3cc([N+](=O)[O-])ccc3o2)cc1	i	i	i	i	i	77	i	i	i	59	i
O=C(Nc1nnc(-c2ccccc2)s1)c1ccccc1O	80	84	i	i	i	63	i	i	i	i	i
Cc1noc(C)c1S(=O)(=O)Nc1ccc2c(c1)CC(=O)N([C@@H](C)CO)C[C@H](C)[C@H](CN(C)Cc1ccc3c(c1)OCO3)O2	nt	nt	nt	nt	i	nt	nt	nt	nt	nt	nt
COc1cccc(C(=O)OCC(=O)c2ccc(Br)s2)c1	54	i	i	i	i	i	53	i	78	i	i
N/C(=N\OC(=O)c1cccc(Cl)c1)c1cccnc1	i	i	i	i	nt	i	nt	nt	nt	nt	nt
Cc1ccc(C(=O)/C=C/Nc2ccc3c(c2)OCO3)cc1	i	i	i	i	nt	60	i	i	i	i	i
Cc1cccc(C(=O)Nc2scc(CC(C)C)c2C(=O)O)c1	i	i	i	i	i	i	nt	nt	nt	nt	nt
C[C@@H]1CN([C@H](C)CO)C(=O)c2cc(NS(=O)(=O)c3ccc(F)cc3)ccc2O[C@@H](C)CCCCO[C@H]1CN(C)C(=O)Nc1ccccc1	nt	nt	nt	nt	i	nt	nt	nt	nt	nt	nt
CCOC(=O)Cc1csc(NC(=O)CSc2ncnc3c2cnn3-c2ccc(OC)cc2)n1	75	71	i	i	nt	52	i	69	59	84	i
CCOC(=O)c1sc(-c2ccc(F)cc2)cc1N	i	i	i	i	i	i	nt	nt	nt	nt	nt
COCC(=O)Nc1ccc2c(c1)[C@@H]1C[C@@H](CC(=O)N(C)C)O[C@@H](CO)[C@@H]1O2	nt	nt	nt	nt	i	nt	nt	nt	nt	nt	nt
O=C(Nc1ccc(-c2nc3ccccc3s2)c(OC(=O)c2ccccc2)c1)c1ccccc1	i	i	i	i	i	65	i	i	i	i	i
CNC[C@H]1Oc2ccc(NS(C)(=O)=O)cc2CC(=O)N([C@@H](C)CO)C[C@H]1C	nt	nt	nt	nt	i	nt	nt	nt	nt	nt	nt
CCOC(=O)c1c(CN(C)C)n(C)c2c(O)c(N=NC(N)=O)c3ccc(Br)cc3c12	68	i	79	i	i	i	i	i	i	i	i
COc1ccc2c3c([nH]c2c1)[C@@H](CO)N(C(=O)C1CC1)CC31CN(S(C)(=O)=O)C1	nt	nt	nt	nt	i	nt	nt	nt	nt	nt	nt
O=C(Cn1ncc2c1-c1ccccc1OC2)N1CCc2ccccc21	i	i	i	i	i	i	nt	nt	nt	nt	nt
CCOc1ccc(N=NC2C(=O)N(C(N)=S)N=C2C)cc1 (stereo not drawn)	97.0	93.2	i	i	i	87.8	70.7	96.6	101.7	97.1	90.0
C[C@@H]1CN([C@@H](C)CO)C(=O)Cc2cc(NC(=O)Nc3cccc4ccccc34)ccc2O[C@H]1CN(C)C(=O)NC1CCCCC1	nt	nt	nt	nt	i	nt	nt	nt	nt	nt	nt
COC(=O)c1sc2nc3c(cc2c1N)CCCC3	i	57	i	i	i	75	i	72	91	76	51
NS(=O)(=O)c1ccc2nc(NC(=O)Nc3ccccc3F)sc2c1	75.9	59.3	i	i	i	58.9	68.9	71.3	90.0	58.3	76.4
Nc1c(-c2ccc(Cl)cc2)cnn1-c1ccccc1	87	84	i	i	i	93	77	77	94	84	i
SMILES	SENP6 inh	SENP8 block-1	SENP8 block-2	HSP90 inh	LGR2 antag	SENP7 inh	SENP8 conf	SENP6 conf	SENP7 conf	Casp3 SENP sel	SENP luc ctr
O=C(C[C@H]1CC[C@H](NC(=O)C2CC2)[C@@H](CO)O1)NC1CCC1	nt	nt	nt	nt	i	nt	nt	nt	nt	nt	nt
Cc1ccccc1-c1nc2sc(C)c(C)c2c(=O)o1	77	61	i	i	nt	83	i	i	i	i	i
Cc1ccc(C(=O)/C=C/Nc2cccc(O)c2)cc1	93	88	i	i	nt	i	i	93	100	77	78
COc1ccc(NC(=O)c2ccc(OCC3CCCO3)cc2)cc1Cl (stereo not drawn)	55	i	i	nt	i	67	i	i	73	i	i
CCCNC(=O)c1c(O)c2c([nH]c1=O)CCCC2	i	i	i	i	i	i	nt	nt	nt	nt	nt
CN(C)S(=O)(=O)c1ccc(NC(=O)c2ccccn2)cc1	i	i	i	i	nt	i	nt	nt	nt	nt	nt
Cc1cc(C(=O)COC(=O)C2=COCCO2)c(C)n1-c1ccccc1	85	83	i	nt	91	85	83	83	96	88	78
COc1ccc(-c2coc3cc(O)ccc3c2=O)cc1	i	i	i	nt	i	i	nt	nt	nt	nt	nt
O=C(O)CCN1C(=O)/C(=C\c2cccc(Oc3ccccc3)c2)SC1=S	97	96	i	i	i	62	i	101	104	i	90
Cc1cccc(/C=N/NC(=O)c2cc(-c3cccnc3)nc3c2c(C)nn3-c2ccccc2)c1	i	i	i	i	i	77	i	i	i	i	i
Oc1ccc(N=Nc2ccc3ccccc3c2)cc1	98.4	98.3	i	i	i	100.7	99.0	99.6	102.3	97.5	93.8
COc1ccc(-n2c(NC(=O)c3ccco3)c(C#N)c3nc4ccccc4nc32)cc1	97.5	95.0	i	i	nt	86.5	i	68.4	53.5	i	i
Nc1ccc(N=Nc2ccccc2O)c(N)c1	82.9	69.9	i	nt	i	79.3	76.8	80.7	94.7	57.0	82.2
O=C(Nc1ccon1)c1ccc2c(c1)OCO2	i	i	i	i	nt	i	nt	nt	nt	nt	nt
c1ccc(-n2nc3c(ccc4cnnc43)[nH]2)cc1	89	74	i	i	nt	87	50	83	97	71	i
O=C(O)c1ccc(/C=C2\SC(=S)N(NC(=O)c3ccccc3[N+](=O)[O-])C2=O)cc1	i	i	i	i	i	i	nt	nt	nt	nt	nt

Screens: PubChem BioAssay, several laboratories
